Bioassay records (PubChem)
BAZ2B inh: BAZ2B (human) inhibition; AID 504333; Q9UIF8; hit rate 4.4% among 360,000; Potency, µM (titrated, usually from 114 µM), for the others: top-dose activity change, negative = inhibition, actives largely listed as inhibitors; AlphaScreen BAZ2B-H3K14Ac peptide displacement; also: % is scaled to controls: 0 for no effect and ±100 for the full control effect; nearly all actives have a fitted effect of over 60% in size
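In this displacement format the biotinylated H3(5-23) peptide acetylated at Lys14 serves as ligand at 50 nM, with BAZ2B at 50 nM in PBS pH 7.4 containing 0.01% Tween-20. Donor and acceptor beads are 10 ug/mL final.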
L3MBTL1 inh: blocks human L3MBTL1; AlphaScreen L3MBTL1–H3K9me1 peptide binding; Potency, µM (titrated, usually from 57.1 µM), for inactives: at the top dose activity, negative = inhibition, hits mostly inhibitors; hit rate 0.66% among 230,000; AID 485360; also: % is scaled to controls: 0 for no effect and ±100 for the full control effect; nearly all actives have a fitted effect of over 60% in size
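L3MBTL1 (50 nM) pre-complexed 30 min with biotinylated H3(1-15)K9me1 peptide (75 nM), then compounds added for 30 min at room temperature; AlphaScreen streptavidin donor/nickel chelate acceptor beads (10 ug/mL final) read after 30 min dark incubation.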
HP1b binding inh: HP1-beta chromodomain-methylated histone interaction inhibition. AID 540317. AlphaScreen HP1-beta / biotin-H3K9me3 peptide binding. Potency, µM (series often up to 114 µM), without a hit: at the top dose activity change, negative = inhibition, usual class: inhibitors. P83916. hit rate 0.56% among 390,000; also: nearly all actives have a fitted effect of over 70% in size
Target sequence (P83916 whole entry, looked up): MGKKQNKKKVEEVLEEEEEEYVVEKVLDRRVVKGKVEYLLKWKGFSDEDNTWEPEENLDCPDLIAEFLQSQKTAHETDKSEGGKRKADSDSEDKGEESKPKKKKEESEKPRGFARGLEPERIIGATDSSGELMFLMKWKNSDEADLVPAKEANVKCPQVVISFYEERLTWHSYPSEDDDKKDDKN
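AlphaScreen: HP1-beta (50 nM) preformed 30 min with biotin-H3(1-18)K9me3 peptide (50 nM) in PBS pH 7.4, 0.01% Tween-20. Compound added for 30 min at RT, then streptavidin donor/nickel chelate acceptor beads (10 ug/mL) for 30 min.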
JMJD2A Tudor: inhibitors of human JMJD2A Tudor domain. AlphaScreen JMJD2A-Tudor / H3K4me3 peptide binding. Potency, µM (top dose mostly 114 µM), for the others: top-dose activity change, negative = inhibition, hits mostly inhibitors. hit rate 4.4% among 390,000. AID 504339; also: % is scaled to controls: 0 for no effect and ±100 for the full control effect; nearly all actives have a fitted effect of over 50% in size
G9a inh: G9a (human) methyltransferase inhibition. Q96KQ7. G9a H3K9 monomethylation, AlphaScreen, 2 h. Potency, µM (series often up to 102 µM), for inactives: at the highest dose activity, negative = inhibition, usual class: inhibitors. hit rate 8.8% among 350,000; also: % is scaled to controls: 0 for no effect and ±100 for the full control effect; nearly all actives have a fitted effect of over 75% in size
Target sequence (Q96KQ7 913-1193 limits assumed): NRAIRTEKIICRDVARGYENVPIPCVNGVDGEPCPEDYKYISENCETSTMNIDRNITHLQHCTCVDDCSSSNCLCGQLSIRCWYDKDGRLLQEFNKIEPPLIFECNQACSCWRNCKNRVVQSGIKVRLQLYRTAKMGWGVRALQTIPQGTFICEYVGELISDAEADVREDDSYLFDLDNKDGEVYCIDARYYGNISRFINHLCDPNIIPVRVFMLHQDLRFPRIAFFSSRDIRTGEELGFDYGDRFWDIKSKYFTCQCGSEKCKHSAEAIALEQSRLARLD
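Quantitative HTS format: methyltransferase activity on a biotin-tagged H3K9 peptide is measured by AlphaScreen, using a rabbit anti-monomethyl-H3K9 antibody with streptavidin donor and anti-IgG acceptor beads. Final levels are 20 nM enzyme, 500 nM peptide, 20 uM SAM; 2 h RT.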
Active calls of the source: *; ? = inconclusive; · = no result given; [ ] = remark or other dose. Compounds with a hit are over-represented: about 11% of the library has one in this group of screens. Calls follow the shape of the dose curve; as a rule, active = well fitted inhibition curve with a large enough effect; inconclusive = small, poorly fitted or top-dose-only effect; inactive = no such curve, though single readings can be large or run the other way. Potency is read from the fitted curve at half-maximal effect.

SMILES | BAZ2B inh | L3MBTL1 inh | HP1b binding inh | JMJD2A Tudor | G9a inh
COc1ccc(-n2nnnc2SC(C)C(=O)NCC(=O)Nc2ccc(F)c(F)c2F)cc1 (stereo not drawn) | -5.4% | 8.8% | 19.0% | -2.7% | 39.8µM*
CCOc1cc(/C=C2\N=C(SC)SC2=O)cc([N+](=O)[O-])c1OC(C)=O | 17.8µM* | ? | 44.7µM* | -11.0%[11.4 µM] | 14.1µM*
COC(=O)c1sccc1S(=O)(=O)N(CC(=O)NCc1ccc(F)cc1)c1ccc(Cl)cc1 | -3.8% | · | -11.5% | -22.7% | 23.8%[59 µM]
O=C(c1ccccc1NS(=O)(=O)c1ccc(F)cc1F)N1CCCCC1 | · | -1.9% | 23.3%[57 µM] | -7.6% | ·
CCN(CCCNC(=O)CN1N=C(c2ccc(OC)cc2)CCC1=O)c1cccc(C)c1 | 39.8µM* | · | ? | 79.4µM* | 11.2µM*
COC(=O)c1ccccc1S(=O)(=O)NNC(=O)c1nn(C)c(=O)c2ccccc12 | · | 6.4% | 2.1% | ? | ·
Cc1ccc(N=Nc2ccc(O)c3ncccc23)cc1C | -30.1% | · | -5.5% | ? | ?
Cc1ccc(C(=O)OC(C)C(=O)c2cc(C)c(C)cc2C)o1 (stereo not drawn) | 0.9% | · | 43.1% | 8.2% | 2.5%
Cc1ccc2sc(C)[n+](CCO)c2c1 | · | · | 12.1% | -17.2% | 28.2µM*
CCNc1ncc2nc(-c3ccc(Cl)cc3)c(=O)n(Cc3ccc(F)cc3)c2n1 | · | · | · | · | 12.4%[0.501 µM]
Cc1cccc(-c2ccc3ncnc(NCc4cccc(F)c4)c3c2)c1 | 2.8% | -9.2% | · | · | -45.3%[12.7 µM]
CCS(=O)(=O)C1=NSC2=NC(=O)/C(=C\c3ccc(OC(=O)c4ccco4)cc3)C(=N)N21 | ? | · | 8.4% | -18.8% | 44.7µM*
COc1cccc(NC(=O)CC2C(=O)OCCN2Cc2ccccc2)c1 (stereo not drawn) | -0.3% | · | 86.8% | -8.2% | -31.6%[59 µM]
COc1ccc(-c2nc(=S)[nH][nH]2)cc1OC | 56.2µM* | 10.1% | ? | 2.82µM* | 0.562µM*
Cc1cc(C)cc(N(CC(=O)NCc2ccco2)C(=O)CCC(=O)Nc2ccccn2)c1 | -9.8% | -3.6% | ? | -13.8% | -14.0%
Cc1ccc(S(=O)(=O)Nc2cccc3ccccc23)cc1 | · | · | 12.0% | -11.0% | ·
C#CCOCCOCCOCCNc1nc(N2CCN(C(=O)[C@H](CCCCN)n3cc([C@@H](N)[C@H](C)CC)nn3)CC2)nc(N2CCN(C(=O)[C@H](CCCCN)n3cc([C@@H](N)CC(N)=O)nn3)CC2)n1 | · | 1.5% | 77.6% | -26.4% | ·
O=C1c2ccccc2C(Nc2ccc(F)c(Cl)c2)N1Cc1ccco1 (stereo not drawn) | ? | -4.5% | 15.3% | -29.6% | 44.7µM*
Cc1ccc(-n2[nH]c(C)c(/C=N/NC(=O)c3ccc(O)cc3O)c2=O)cc1 | 28.2µM* | · | 21.7% | 31.6µM* | -13.5%
CCOC(=O)c1sc(NC(=O)CCC(=O)O)nc1C | 0.7% | 13.6% | -17.6% | -11.3% | -4.9%
CCCC(=O)Nc1nnc(-c2ccc3c(c2)OCCO3)o1 | 79.4µM* | -18.7% | -7.5% | ? | 3.1%
CCN(CCCNC(=O)CN1N=C(c2ccc(C)cc2)CCC1=O)c1ccccc1 | 14.1µM* | · | ? | 56.2µM* | 10µM*
CCOc1ccc(NC(=S)NC(=O)/C=C/c2ccc(OC)c(OC)c2)c([N+](=O)[O-])c1 | -31.4%[57.1 µM] | -1.8% | -25.2% | ? | 50.1µM*
FC(F)(F)c1ccccc1NC(=S)Nn1cnnc1 | -17.3% | · | ? | -29.4% | 7.08µM*
Clc1nccnc1N/N=C/c1ccc(Br)cc1 | ? | -3.7% | 2.3% | -19.9% | -30.9%
SMILES | BAZ2B inh | L3MBTL1 inh | HP1b binding inh | JMJD2A Tudor | G9a inh
Cc1cc(C)n2c(Nc3ccccc3)c(-c3ccc(C)o3)nc2n1 | · | · | 6.0% | -33.3% | ·
Cc1ccc(Nc2nc(N)c([N+](=O)[O-])c(N3CCC(C)CC3)n2)cc1C | 25.1µM* | 1.8% | ? | 56.2µM* | ?
CC(C)OC(=O)CN1C(=O)S/C(=C/c2ccc(N3CCCCC3)o2)C1=O | ? | · | -13.8% | ? | ?
Cc1nn(C)c(=S)[nH]c1=S | · | · | 6.2%[57 µM] | -7.6% | ·
COc1ccc(CCN(C)CC(=O)Nc2cc(C)nc3ccccc23)cc1OC | 22.4µM* | · | 22.4µM* | 0.794µM* | 4.47µM*
CN1C(=O)c2oc3ccccc3c(=O)c2C1c1cccnc1 (stereo not drawn) | · | · | 22.2% | -19.0% | ·
CCc1ccc(/C(C)=N\Nc2ccc([N+](=O)[O-])cc2)cc1 | -3.4% | -2.2% | 3.4% | -21.3% | 32.4%[0.501 µM]
COc1ccc(-c2cc(C(=O)OCC(=O)N(C)C)c3ccccc3n2)cc1 | 39.7% | 22.3% | 57.8% | -10.5% | -20.3%[12.7 µM]
Cn1nc(C(=O)Nc2cc(F)ccc2F)c2c1-c1ccccc1SC2 | -2.8% | · | 41.0% | -15.6% | -24.5%[59 µM]
CCN1CCOC(=O)C1CC(=O)Nc1ccccc1C(F)(F)F (stereo not drawn) | -39.2% | · | -16.8% | -34.3% | 2.24µM*
N#Cc1ccc(NC(=O)c2ccc3c(c2)nnn3C2CCCC2)cc1 | 4.5% | · | 42.5% | -3.9% | -5.9%[59 µM]
CCCCCCCC#Cc1ccccc1/C=N/S(=O)c1ccc(C)cc1 (stereo not drawn) | 24.6% | 7.9% | 171.0% | 8.91µM* | 0.794µM*
CCCc1cc(=O)[nH]c(SCC(=O)c2cc(C)n(C)c2C)n1 | -34.9% | · | 17.4% | -31.6% | 50.1µM*
C=CCNCc1cccn1-c1sc2c(c1C#N)CCCC2 | ? | · | ? | 3.16µM* | ?
Cc1cccc(C(=O)N/C(=C/c2ccco2)C(=O)N2CCCCCC2)c1 | -36.1% | · | -4.0% | -22.7% | 39.8µM*
CC1Cc2cc(/C(O)=C3/C(=O)C(=O)N(CCN4CCOCC4)C3c3ccc(N(C)C)cc3)ccc2O1 (stereo not drawn) | -12.5%[57.1 µM] | · | 4.4%[57 µM] | -15.5% | ?
Cc1cc(C(=O)NNc2c(Cl)cccc2Cl)no1 | -1.9% | 8.4% | 42.4% | 9.0% | 28.2µM*
O=C(O)Cn1c2ccccc2c2n[nH]c(=S)nc21 | 50.1µM* | -12.7% | -19.8% | 20µM* | 2.24µM*
Cc1cc(NS(=O)(=O)c2ccc(NC(=O)/C=C/c3ccco3)cc2)nc(C)n1 | -16.8% | -16.9% | -4.7% | -15.5% | 50.1µM*
OCC1OC(n2cnc3c(=S)nc[nH]c32)CC1O (stereo not drawn) | · | · | ? | 2.82µM* | ·
N#Cc1ccc(CSc2nc3c(c(=O)[nH]2)CCC3)cc1 | 2.5% | · | 41.5% | -11.9% | ?
CCOc1ccc(NC(=O)CN2CCN(CC(=O)Nc3ccc(N(CC)CC)cc3)CC2)cc1 | -2.0% | · | 20.0%[57 µM] | -6.4% | ?
c1cnc(N2CCN(Cc3ccc4c(c3)OCO4)CC2)nc1 | -16.7% | -2.0% | 21.6% | -16.5% | 0.5%[59 µM]
